Bioassay records: PubChem, National Center for Advancing Translational Sciences (NCATS)
Only some compounds are listed: those with a hit (about 19% of all), similar ones and a draw of the others.
Pf growth 48h = Primary qHTS for delayed death inhibitors of the malarial parasite plastid, 48 hour incubation. AID 504832, 2011. Potency, µM (doses to about 28.7 µM), without a hit: at the top dose activity change, negative = inhibition, most hits filed as inhibitors. 310,000 tested, 5.9% active. P. falciparum luciferase growth in erythrocytes, 48 h; further: potency means the concentration at half of the fitted maximal effect; on the % scale 0 is the no-effect control and ±100 the full control effect
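Parasite viability was followed by luminescence of a genomically integrated firefly luciferase. Cultures held 0.1% parasitemia at 2% hematocrit (final), incubated under 5% CO2 at 37 C.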
Pf growth 96h = Primary qHTS for delayed death inhibitors of the malarial parasite plastid, 96 hour incubation; P. falciparum luciferase reporter growth, 96 h; Potency, µM (highest dose often 28.7 µM), for the others: at the highest dose activity change, negative = inhibition, hits mostly inhibitors; 320,000 tested, 6.9% active; further: potency means the concentration at half of the fitted maximal effect; on the % scale 0 is the no-effect control and ±100 the full control effect
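Compounds incubated with erythrocytes infected by luciferase-expressing P. falciparum (2% hematocrit, 0.05% parasitemia final) for 96 hours, 37 C in 5% CO2. Growth inhibition scored as decreased luciferase luminescence.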
Cycloheximide cs = Cycloheximide Counterscreen for Small Molecule Inhibitors of Shiga Toxin | cell reporter, cycloheximide protein synthesis inhibition counterscreen | 300,000 tested, 12% active | max response, %; in the data active means max response mostly above about 13%, no sharp cut-off; inactive means mostly below about 14%; further: read at 38.3 µM for the half of the compounds with a filed dose; 0% is about no effect
SARS PLP yeast = qHTS of Yeast-based Assay for SARS-CoV PLP | S. cerevisiae expressing SARS-CoV PLpro, growth rescue | Potency, µM (titrated, usually from 32.9 µM), inactives show at the top dose activity, positive = growth rescue, actives largely listed as activators | 330,000 tested, 0.19% active; calls by dose curve; further: potency means the concentration at half of the fitted maximal effect; 0% is about no effect; nearly all actives have a fitted effect of over 55% in size
Shiga inhibitor = A qHTS for Small Molecule Inhibitors of Shiga Toxin; Vero cells, Shiga toxin protein synthesis inhibition reporter; inhibition, % at 38.7 µM; 290,000 tested, 9.2% active; AID 2315, 2010; in the data active means inhibition mostly above about 28%, no sharp cut-off; inactive means mostly below about 43%; further: 0% is about no effect
AMA1-RON2 inh = qHTS for Inhibitors of AMA1-RON; Towards Development of Antimalarial Drug Lead: Primary Screen; Potency, µM (highest dose often 58.2 µM), for the others: at the highest dose activity change, negative = inhibition, usual class: inhibitors; AlphaScreen AMA1-biotinylated RON2 peptide binding; AID 720542, 2013; 360,000 tested, 0.2% active;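 further: potency means the concentration at half of the fitted maximal effect; 0% = vehicle wells and -100% = peptide control; nearly all actives have a fitted effect of over 45% in size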
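AMA1 (3D7) with his tag at 25 nM final met compounds first, then biotinylated RON2 peptide at 25 nM; detection used donor plus acceptor beads, 10 µg/mL apiece, read by AlphaScreen after 30 min at room temperature.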
Numbers without * were called inactive; i = inactive; ? = inconclusive; . = not tested or not shown; [ ] = another dose, or the depositor's remark. Unless noted, the call rests on the fitted dose curve; in most records, active means well fitted curve in the direction sought with a large enough effect; inconclusive means small, poorly fitted or top-dose-only effect, or another doubt; inactive means no such curve, though single readings can be large; an effect the other way counts as inactive or inconclusive.

SMILES | Pf growth 48h | Pf growth 96h | Cycloheximide cs | SARS PLP yeast | Shiga inhibitor | AMA1-RON2 inh
CN(CCC#N)C(=O)COC(=O)c1ccccc1C(=O)c1ccc(Cl)c([N+](=O)[O-])c1 | -23% | -23% | 15 | -2% | -3 | 2%
O=C(CSc1ccc(-c2ccccn2)nn1)N1CCCC1 | 20% | -10% | 25* | 0% | 43 | -13%
C/C(=N\NC(=O)c1cccs1)c1ccc2ccccc2c1 | 20% | 19% | 37* | 2% | 41* | -13%
CCCC(NCC(=O)Nc1cc(S(=O)(=O)N2CCOCC2)ccc1OC)c1ccccc1 (stereo not given) | 12µM* | 12µM* | . | -2% | . | -5%
Cc1oc(-c2ccc(Cl)cc2)nc1CS(=O)CC(=O)NC1CCCCC1 (stereo not given) | 20% | -14% | 9 | 1% | 19 | -6%
Cc1cccc(NC(=O)c2cc(S(=O)(=O)N3CCOCC3)cn2C)c1C | 7% | 6.6µM* | -2 | -4% | -4 | -3%
COc1ccc(CNC(=O)C2CCCN(C(=O)Nc3ccc(OC)cc3)C2)cc1 (stereo not given) | 10% | -3% | -3 | 1% | 30 | 3%
N#CC1(NC(=O)CSc2nc3ccccc3s2)CCCCC1 | ? | -15% | . | -3% | . | -2%
CC(C)(C)c1nnc(NC(=O)Nc2ccc(Cl)cc2)s1 | 30% | ? | 15 | 0% | 29* | -12%
CCOC(=O)Cc1cc(=O)[nH]c(Nc2nc3ccccc3o2)n1 | ? | ? | 18 | 0% | 77* | 25%
COc1cc(/C=C/C(=O)OCC(=O)N2CCCCCC2)cc(OC)c1OC | . | . | . | . | . | -3%
CCC1=C(OC(=O)N(CC)CC)N2C(=O)OC(=NCC3CC3)[C@]2(Cc2ccccc2)[C@H]2C1=CC[C@H]1C(=O)N(C)C(=O)[C@H]12 | 10µM* | 9.3µM* | -4 | 1% | -7 | -8%
CC(C)(C)C(=O)COC(=O)c1ccc(O)cc1 | -13% | -17% | 11 | 18% | 40* | -8%
COc1ccc(C2(C)NC(=O)N(CC(=O)NCC(=O)Nc3ccc(F)c(F)c3F)C2=O)cc1OC (stereo not given) | . | . | . | 17% | . | -6%
O=C(O)CCC(=O)NN1C(=O)c2ccccc2NC1c1ccco1 (stereo not given) | 33% | 14% | 2 | 1% | 13 | 64%
COc1ccc2cc(CN(Cc3cccnc3)Cc3nnnn3Cc3ccccc3)c(=O)[nH]c2c1 | ? | -36% | -5 | -5% | -12 | 1%
COc1ccc(NC(=O)Nc2ccc(C(C)C)cc2)cc1 | 27% | 48% | 19* | -2% | 58* | -22%
CCCCCCCNC1=CC(=O)CC(c2ccco2)C1 (stereo not given) | 2.3µM* | 10µM* | 19* | -37% | 13 | -22%
O=C1c2ccccc2NC2(CCCC2)N1N=C1CCCC1 | 17% | 10% | 29* | 0% | 74* | 15%
CCCCOC(=O)NC(NCC(O)c1ccccc1)(C(F)(F)F)C(F)(F)F (stereo not given) | . | 1% | -2 | -1% | -20 | 2%
C[C@H]1CN=C(N(C)C)N1CC1CCC(C(C)(C)C)CC1 (stereo not given in full) | 7.4µM* | ? | . | -1% | . | 2%
CCC1CCCCN1S(=O)(=O)c1ccc(NC(=O)c2cccs2)cc1 (stereo not given) | 2.3µM* | -19% | 1 | -27% | 16 | -1%
CCCC(=O)Nc1ccc(-c2csc(-c3cccnc3)n2)cc1 | -20% | -8% | 11 | -3% | 44 | 1%
COCCN=C1N[C@@H](c2cccc(C(F)(F)F)c2)C(C(=O)OC)=C(C)N1Cc1ccccc1 | ? | 4.7µM* | 0 | -3% | -4 | 12%
Cc1ccc(/C=C2/C(=O)NC(=O)N(CC3CCCO3)C2=O)s1 (stereo not given) | 13% | 25% | 10 | 8% | 97* | -6%
SMILES | Pf growth 48h | Pf growth 96h | Cycloheximide cs | SARS PLP yeast | Shiga inhibitor | AMA1-RON2 inh
COc1cc(OC)cc(C(=O)NNC(=S)NC2CC2)c1 | 28% | -18%[5.75 µM] | -3 | 0% | 25 | 68%
COc1c(Cl)c(=O)oc2ccc(Cl)cc12 | . | . | . | . | . | 9%
CCOc1ccc(NC(=O)C(c2ccccn2)N(C(=O)CCl)c2ccc(OC)cc2)cc1 (stereo not given) | -79% | ? | 55* | -14% | 77* | 16%
O=C(COc1ccc2ccc(=O)oc2c1)N1CCc2ccccc21 | 277% | 1% | -1 | 0% | 12 | -5%
CC1CC(C)CN(C(=O)c2ccc3c(c2)OCCO3)C1 (stereo not given) | 2.9µM* | 4.7µM* | . | 0% | . | -8%
NS(=O)(=O)c1ccc(N2C(=O)CCCC2=O)cc1 | . | . | . | . | . | -7%
CC1(C)CC(=O)C(C=Nc2ccccc2)=C(O)C1 | 25% | 2% | 26* | 8% | 52 | 12%
CCOC(=O)c1c(-c2cccs2)csc1NC(=O)CNCCN1CCOCC1 | ? | 12µM* | -5 | 2% | -1 | .
Cc1ccc(OCC(=O)O/N=C(\N)c2ccccn2)cc1C | 221% | 85% | 51* | -1% | 95* | 40%
COc1ccc(C(=O)NCC(=O)N=Nc2c(O)n(Cc3ccccc3)c3ccccc23)cc1OC | 0% | -22% | -3 | 2% | -3 | ?
CC1CN(C(=O)c2ccc(-c3cccc(C(F)(F)F)c3)o2)CC(C)O1 (stereo not given) | 13µM* | ? | . | 0% | . | -13%
O=C(NCC1CCCCC1)c1cc2ccccc2cc1O | 1.3µM* | 1.7µM* | 32* | -24% | 74* | 28%
O=C(O)c1cn[nH]c1-c1cccc([N+](=O)[O-])c1 | 18% | -5% | -6 | -2% | -5 | -11%
C=CCc1cccc(CNc2nc3ccccc3n2CCN2CCOCC2)c1O | 3.7µM* | . | -2 | -1% | -25 | -4%
COC(=O)C1=C[C@@H](C(=O)OC)C2C3=C(C(=O)[C@]2(CC(C)C)NC(=O)c2ccccc2)[C@H](C)n2c(=O)n(-c4ccccc4)c(=O)n2[C@@H]3C1 (stereo not given in full) | . | . | -3 | . | -8 | .
COc1ccc(Cc2c(-c3ccccc3)nc3c4ccccc4ccn23)c(C)c1 | . | . | . | . | . | 15%
Cc1ccccc1Nc1nc(N)nc(CCl)n1 | ? | 5.2µM* | 34* | 0% | 52* | 7%
